# Laboratory results: PubChem BioAssay (Tox21)
# Where “and” joins values, the source holds several entries; their conditions need not be identical. Identical values can stand only once. Records with an inconclusive call do not appear. A call without a number means that no potency is given here. Some compounds were tested as several samples or in several runs, with calls that do not always agree. Calls of active or inactive are those of the source. Unless noted, calls come from the whole dose curve; as a rule, active = well fitted curve in the direction sought with a large enough effect in the repeat runs; inconclusive = weak or mixed curves; inactive = no such curve, though single readings can be large; an effect the other way counts as inactive or inconclusive.
# Assays:
# [1] = qHTS assay to identify small molecule antagonists of the estrogen related receptor (ERR) signaling pathway from Tox21 library - cell viability counter screen (AID 1224834); note: nearly all actives have a fitted effect of over 30% in size; note: potency is the fitted concentration of half-maximal effect
# How it was run: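 ERR cells, 2,000/well; 6 h settle at 37 C/5% CO2; pin-tool compound transfer in DMSO; 17.5 h at 37 C; CellTiter-Fluor, 30 min; fluorescence intensity.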
# [2] = molecular target: Luciferin 4-monooxygenase (Photinus pyralis) (UniProt P08659); test: qHTS assay to identify small molecule inhibitors of firefly luciferase (AID 1224835); note: nearly all actives have a fitted effect of over 25% in size; note: potency is the fitted concentration of half-maximal effect
# How it was run: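 Inhibition of purified Photinus luciferase is measured by luminescence. Substrate levels (D-luciferin, ATP) sit at their KM values. Each compound is tested in a concentration series.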
# [3] = qHTS assay to identify small molecule agonists of the constitutive androstane receptor (CAR) signaling pathway - cell viability counter screen (AID 1224836); note: nearly all actives have a fitted effect of over 45% in size
# How it was run: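 Cell viability multiplexed with the CAR agonist screen: CellTiter-Fluor fluorescence after 23 hr at 37 C. HepG2-CYP2B6-hCAR cells got compounds at 15 concentrations with PK11195 at 0.75 uM final.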
# [4] = qHTS assay to identify small molecule antagonists of the constitutive androstane receptor (CAR) signaling pathway - cell viability counter screen (AID 1224837); note: nearly all actives have a fitted effect of over 45% in size
# How it was run: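 Viability was measured with CellTiter-Fluor in a HepG2 line carrying stably transfected hCAR and a CYP2B6-2.2kb construct. Cells were exposed for 23 hr at 37 C to 15 compound concentrations with 50 nM CITCO as agonist.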
# [5] = molecular target: Nuclear receptor subfamily 1 group I member 3 (Homo sapiens) (UniProt Q14994); test: qHTS assay to identify small molecule antagonists of the constitutive androstane receptor (CAR) signaling pathway (AID 1224838);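 note: HepG2 cells stably expressing hCAR with CYP2B6 luciferase reporter stimulated by CITCO; nearly all actives have a fitted effect of over 40% in size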
# How it was run: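 Antagonist mode used CITCO at a final 50 nM to activate CAR in human hepatoma HepG2 cells carrying stable hCAR and a 2.2 kb CYP2B6 promoter-luciferase construct. Compounds were tested at 15 concentrations over 24 h, with luminescence as the end point.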
# [6] = molecular target: Nuclear receptor subfamily 1 group I member 3 (Homo sapiens) (UniProt Q14994); test: qHTS assay to identify small molecule agonists of the constitutive androstane receptor (CAR) signaling pathway (AID 1224839); note: nearly all actives have a fitted effect of over 15% in size; note: potency is the fitted concentration of half-maximal effect
# How it was run: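 Luminescent ONE-Glo read-out after 24 hr, 37 C exposure of double-stable HepG2-CYP2B6-hCAR reporter cells to a 15-point compound series, in the presence of 0.75 uM PK11195 (final).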
# [7] = qHTS assay to identify small molecule antagonists of the estrogen related receptor signaling pathway with the pleiotropic PPARgamma coactivator (PGC) from Tox21 10K library - cell viability counter screen (AID 1224840; active = well fitted cell-killing curve with a large enough effect in the repeat runs, not every such curve was filed as active; note: nearly all actives have a fitted effect of over 40% in size)
# How it was run: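 Multiplexed viability counter screen in the PGC/ERR cell line: cells treated with DMSO-dissolved compounds for 17.5 hours at 37 C, then viability measured as CellTiter-Fluor fluorescence.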
# [8] = molecular target: Thyrotropin receptor (Homo sapiens) (UniProt P16473); test: qHTS assay to identify small molecule agonists of the thyroid stimulating hormone receptor (TSHR) signaling pathway (AID 1224843; calls by dose curve; note: nearly all actives have a fitted effect of over 45% in size)
# How it was run: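 Agonist activity read as cAMP rise via d2/cryptate HTRF competition, 1 h room-temperature detection, in HEK293 cells expressing TSHR. Fifteen-point titrations, each run in triplicate, with a 30 min room-temperature incubation beforehand.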
# [9] = qHTS assay to identify small molecule agonists of the hypoxia (HIF-1) signaling pathway - cell viability counter screen (AID 1224844; calls by dose curve; note: nearly all actives have a fitted effect of over 50% in size; note: potency is the fitted concentration of half-maximal effect)
# How it was run: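 Cytotoxicity was measured in parallel with the HRE-driven beta-lactamase readout: after 17 hrs of compound exposure at 37C, HRE-bla ME-180 cells received CellTiter-Glo and luminescence was recorded 30 min later.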
# [10] = qHTS assay to identify small molecule agonists of the hypoxia (HIF-1) signaling pathway (AID 1224846; active = well fitted activation curve with a large enough effect in the signal ratio in the repeat runs, not every such curve was filed as active; the % refers to the signal ratio)
# How it was run: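 Compounds from the Tox21 10K library, dissolved in DMSO, are tested for induction of a hypoxia response element–controlled beta-lactamase reporter in ME-180 cells. Exposure lasts 17 hrs at 37C after a 5 hr settling period, followed by CCF4-AM FRET substrate.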
# [11] = qHTS assay to identify small molecule agonists of H2AX - cell viability counter screen (AID 1224847; calls by dose curve; note: nearly all actives have a fitted effect of over 30% in size; note: potency is the fitted concentration of half-maximal effect)
# How it was run: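 Counter-screen for viability: CellTiter-Glo ATP luminescence read after 3 h compound treatment (15-point titration, 0.76% DMSO final) of CHO-K1 cells at 37C, with 30 min room-temperature reagent incubation.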
# [12] = qHTS RealTime-Glo MT Cell Viability Assay in HepG2 cells - 24 hour (AID 1224867); note: nearly all actives have a fitted effect of over 50% in size
# How it was run: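 qHTS, HepG2, 600 cells/well, RealTime-Glo (NanoLuc + prosubstrate) added with cells; 5 h preincubation; DMSO compound addition; 37 C; luminescence at 0/8/16/24/32/40 h.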
# [13] = qHTS RealTime-Glo MT Cell Viability Assay in HEK293 cells - 32 hour (AID 1224868); note: top concentration of the series differs between compounds; nearly all actives have a fitted effect of over 50% in size
# How it was run: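 Assay medium contained NanoLuc luciferase plus cell-permeant prosubstrate, added with HEK293 cells at 600 cells/well. After 5 h at 37 C/5% CO2 compounds were added; plates stayed at 37 C for 40 h with serial luminescence reads.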
# [14] = A CellTox Green Cytotoxicity Assay to monitor cytotoxicity in HEK293 cells - 0 hour (AID 1224869); note: nearly all actives have a fitted effect of over 50% in size
# How it was run: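 Cells (HEK293, 600/well) and dye reagent are dispensed together. After 5 h at 37 C, 23 nL compound is pinned in. Plates stay at 37 C for 40 h with fluorescence read at 0h, 8h, 16h, 24h, 32h and 40h.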
# [15] = qHTS assay to identify small molecule agonists of H2AX (AID 1224845; active = well fitted activation curve with a large enough effect in the signal ratio in the repeat runs, not every such curve was filed as active; the % refers to the signal ratio)
# How it was run: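 Phospho-H2AX Ser139 measured by HTRF (ex 320 nm; em 665 and 620 nm) after 24 hr antibody incubation. Compounds, 15 concentrations, 0.76% DMSO, were applied to CHO-K1 cells for 3hr at 37C before lysis.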
# [16] = qHTS assay to identify small molecule antagonists of the estrogen related receptor signaling pathway with the pleiotropic PPARgamma coactivator (PGC) from Tox21 10K library (AID 1224841; call rule not given here; note: potency is the fitted concentration of half-maximal effect)
# How it was run: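 Steps: plate 2,000 PGC/ERR cells per well; incubate 6 h at 37 C with 5% CO2; transfer compounds from DMSO stocks by pin tool; incubate 18 h at 37 C; add One-Glo; measure luminescence 30 min later.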
# [17] = qHTS assay to identify small molecule agonists of the estrogen related receptor signaling pathway with the pleiotropic PPARgamma coactivator (PGC) from Tox21 10K library (AID 1224842); note: nearly all actives have a fitted effect of over 15% in size
# How it was run: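 Luminescence from One-Glo (30 min, room temperature) measured after PGC/ERR cells had 18 h at 37 C with pinned compound (23 nL in DMSO). Cells had been seeded at 2,000 per well and pre-incubated 6 h.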
# [18] = qHTS assay to identify small molecule antagonists of the estrogen related receptor (ERR) signaling pathway from Tox21 library (AID 1224848); note: nearly all actives have a fitted effect of over 50% in size; note: potency is the fitted concentration of half-maximal effect
# How it was run: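 Luciferase luminescence (ONE-Glo, 30 min room temperature) was the read-out. Cells of the NTP-supplied ERR line, 2,000 per well, were given 6 h at 37 C before compound addition in DMSO and 18 h exposure at 37 C.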
# [19] = qHTS assay to identify small molecule agonists of the estrogen related receptor signaling pathway with the pleiotropic PPARgamma coactivator (PGC) (AID 1224823)
# How it was run: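 Luminescence from One-Glo reagent (30 min, room temperature) was read after 18 h compound treatment at 37 C of PGC/ERR cells plated 6 h beforehand; compounds delivered in DMSO by pin tool.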
# [20] = qHTS assay to identify small molecule agonists of the estrogen related receptor (ERR) signaling pathway from Tox21 library (AID 1224849; calls by dose curve; note: nearly all actives have a fitted effect of over 15% in size); details: ERR reporter cell line, ONE-Glo luciferase, 18 h; at 92.4 µM (top of the series)
# How it was run: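 Cells carrying the ERR reporter were plated and allowed to settle for 6 h, exposed to library compounds for 18 h at 37 C, then lysed with ONE-Glo and luminescence measured.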
# Thyrotropin receptor (Homo sapiens), sequence (P16473 whole entry, looked up): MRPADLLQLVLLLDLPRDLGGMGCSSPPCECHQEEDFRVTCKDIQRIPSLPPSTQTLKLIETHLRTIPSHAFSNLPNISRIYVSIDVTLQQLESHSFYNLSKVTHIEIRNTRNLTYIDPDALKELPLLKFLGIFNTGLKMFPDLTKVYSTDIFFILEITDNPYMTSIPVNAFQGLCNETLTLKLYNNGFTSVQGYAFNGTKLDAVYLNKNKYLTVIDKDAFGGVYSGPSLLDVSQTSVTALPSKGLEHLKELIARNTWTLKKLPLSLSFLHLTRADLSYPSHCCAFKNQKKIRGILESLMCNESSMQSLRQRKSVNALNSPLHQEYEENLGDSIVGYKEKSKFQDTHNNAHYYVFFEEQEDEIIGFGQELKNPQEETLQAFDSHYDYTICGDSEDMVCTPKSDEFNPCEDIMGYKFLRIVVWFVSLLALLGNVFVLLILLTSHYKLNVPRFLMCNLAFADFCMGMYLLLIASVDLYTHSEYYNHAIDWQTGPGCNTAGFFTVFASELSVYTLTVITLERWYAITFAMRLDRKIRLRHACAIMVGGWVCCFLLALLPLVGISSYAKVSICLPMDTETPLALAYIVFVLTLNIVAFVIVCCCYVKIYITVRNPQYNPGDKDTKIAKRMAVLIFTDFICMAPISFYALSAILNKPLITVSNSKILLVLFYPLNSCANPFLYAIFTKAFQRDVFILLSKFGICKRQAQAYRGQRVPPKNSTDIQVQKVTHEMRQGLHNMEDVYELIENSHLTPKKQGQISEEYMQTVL
# Nuclear receptor subfamily 1 group I member 3 (Homo sapiens), sequence (Q14994 whole entry, looked up): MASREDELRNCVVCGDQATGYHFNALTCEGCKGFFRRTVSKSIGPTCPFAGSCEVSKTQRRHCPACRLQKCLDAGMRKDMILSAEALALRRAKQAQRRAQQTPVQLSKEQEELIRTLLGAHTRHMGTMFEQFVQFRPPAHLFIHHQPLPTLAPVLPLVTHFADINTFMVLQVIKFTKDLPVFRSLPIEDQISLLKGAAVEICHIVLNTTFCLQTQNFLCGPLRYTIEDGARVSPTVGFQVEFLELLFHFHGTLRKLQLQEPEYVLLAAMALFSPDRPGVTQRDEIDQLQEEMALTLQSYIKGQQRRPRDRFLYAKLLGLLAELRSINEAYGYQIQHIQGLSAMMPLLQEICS
# Luciferin 4-monooxygenase (Photinus pyralis), sequence (P08659 whole entry, looked up): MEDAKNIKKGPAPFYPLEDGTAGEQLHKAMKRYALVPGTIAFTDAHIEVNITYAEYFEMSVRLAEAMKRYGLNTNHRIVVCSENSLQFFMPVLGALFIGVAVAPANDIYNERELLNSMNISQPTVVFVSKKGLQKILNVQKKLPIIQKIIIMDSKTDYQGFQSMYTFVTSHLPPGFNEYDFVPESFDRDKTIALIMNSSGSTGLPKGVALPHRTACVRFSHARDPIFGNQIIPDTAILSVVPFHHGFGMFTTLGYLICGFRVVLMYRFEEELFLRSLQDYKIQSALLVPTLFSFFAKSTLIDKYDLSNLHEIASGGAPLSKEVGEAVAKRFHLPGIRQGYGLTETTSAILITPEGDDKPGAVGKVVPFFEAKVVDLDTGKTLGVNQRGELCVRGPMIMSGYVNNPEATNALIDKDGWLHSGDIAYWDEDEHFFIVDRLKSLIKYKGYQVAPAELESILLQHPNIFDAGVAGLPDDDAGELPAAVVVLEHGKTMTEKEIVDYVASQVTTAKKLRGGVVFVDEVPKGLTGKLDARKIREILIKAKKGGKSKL
Structure (SMILES),Potency [1],Potency [2],Potency [3],Potency [4],Potency [5],Potency [6],Potency [7],Potency [8],Potency [9],outcome [10],Potency [11],Potency [12],Potency [13],Potency [14],Potency [15],Potency [16],Potency [17],Potency [18],Potency [19],"activity change, positive = activation [20]"
CCCCCCCCC,inactive,inactive,inactive,inactive,inactive,inactive,inactive,inactive,inactive,inactive,inactive,inactive,inactive,inactive,–,–,–,–,–,–
CC[Si](OC(C)=O)(OC(C)=O)OC(C)=O,inactive,inactive,inactive,inactive,inactive,inactive,inactive,inactive,inactive,inactive,inactive,inactive,inactive,inactive,inactive,–,–,–,–,–
O=Nc1ccc(O)cc1,inactive,inactive,inactive,inactive,inactive,inactive,inactive,inactive,inactive,inactive,inactive,inactive,inactive,inactive,–,–,–,–,–,–
CC1Cc2ccccc2N1NC(=O)c1ccc(Cl)c(S(N)(=O)=O)c1 (configuration not stated),inactive,inactive,inactive,inactive,inactive,inactive,inactive,inactive,inactive,–,inactive,inactive,inactive,inactive,inactive,inactive,inactive,inactive,–,–
CCC(=O)O,inactive,inactive,inactive,inactive,–,–,inactive,–,inactive,inactive,inactive,inactive,inactive,inactive,–,–,–,–,–,–
O=C(O)c1cc(-c2ccccc2)nc2ccccc12,inactive,12.8 µM (active) and 13.8 µM (active),inactive,inactive,inactive,–,inactive,inactive,inactive,–,inactive,inactive,inactive,inactive,inactive,inactive,–,inactive,inactive,–
CCCCNC(N)=O,inactive,inactive,inactive,inactive,inactive,inactive,inactive,–,inactive,inactive,inactive,inactive,inactive,inactive,inactive,inactive,inactive,inactive,–,7.41% (inactive) and 4.54% (inactive)
C/C=C(C)/C=C/C=C(C)C,inactive,inactive,inactive,inactive,inactive,inactive,inactive,–,inactive,inactive,inactive,inactive,inactive,inactive,–,–,–,–,–,–
CCOC(=O)/C=C\C(=O)OCC,inactive,inactive,inactive,inactive,–,–,inactive,inactive,inactive,inactive,inactive,inactive,inactive,inactive,–,inactive,inactive,inactive,–,–
Oc1c(Cl)cc(Cl)c(Cl)c1Cl,inactive,inactive,inactive,inactive,–,–,inactive,inactive,inactive,inactive,111 µM (active),inactive,–,inactive,–,59.8 µM (active) and 54.5 µM (active),inactive,53.3 µM (active) and 48.6 µM (active),–,-46.5% (inactive) and -37.8% (inactive)
OCCOCCOCCOCCO,inactive,inactive,inactive,inactive,–,–,inactive,inactive,inactive,inactive,inactive,inactive,inactive,inactive,inactive,–,–,–,–,–
CCCCCCOC(C)=O,inactive,inactive,inactive,inactive,inactive,inactive,inactive,inactive,inactive and 27.5 µM (active),inactive,inactive,inactive,inactive,inactive,inactive,inactive,inactive,inactive,–,8.85% (inactive) and -7.41% (inactive)
C=C(C#N)C(=O)OCC,inactive,inactive,inactive,inactive,inactive,inactive,inactive,inactive,inactive,inactive,inactive,inactive,inactive,inactive,inactive,inactive,inactive,inactive,–,–
CCc1ccc(O)cc1,inactive,inactive,inactive,inactive,inactive,inactive,inactive,inactive,inactive,inactive,inactive,inactive,inactive,inactive,–,inactive,inactive,inactive,–,0.519% (inactive) and 6.7% (inactive)
Cc1cc(O)c2c(c1)C(=O)c1cc(O)cc(O)c1C2=O,27.3 µM (active),34.8 µM (active) and 31.7 µM (active),–,inactive,inactive,48.6 µM (active),inactive,inactive,inactive,inactive,55.4 µM (active) and 80 µM (active),inactive,–,inactive,–,inactive,inactive,inactive and 54.5 µM (active),inactive,–
